Source: PubChem BioAssay (NCATS)
Records with an inconclusive call do not appear. Activity calls are given as the source filed them. Unless noted, the call rests on the fitted dose curve; in most records, active means well fitted cell-killing curve with a large enough effect; inconclusive means small, poorly fitted or top-dose-only effect, or effect the other way; inactive means no such curve, though single readings can be large or run the other way.

How the values were obtained:
[1] = Quantitative High-Throughput drug screen in 47 multiple myeloma cell lines against the NCATS MIPE library collection: OPM1_PLB cell viability assay (AID 1918989); further: nearly all actives have a fitted effect of over 40% in size; further: potency means the concentration at half of the fitted maximal effect
Outline: (§1)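 Readout: median RLU from CellTiter-Glo after 5 min at room temperature. Preceding step was 48 h drug treatment of 500 cells/well at 37 °C, 5% CO2, with DMSO-only and media-only control wells.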

[2] = Quantitative High-Throughput drug screen in 47 multiple myeloma cell lines against the NCATS MIPE library collection: SKMM1_PLB cell viability assay (AID 1919863); conditions: SKMM1 myeloma viability, CellTiter-Glo ATP, 48 h; viability: stronger effect = lower value; further: nearly all actives have a fitted effect of over 35% in size; further: potency means the concentration at half of the fitted maximal effect
Outline: as §1

[3] = Quantitative High-Throughput drug screen in 47 multiple myeloma cell lines against the NCATS MIPE library collection: XG1_PLB cell viability assay (AID 1919866); further: nearly all actives have a fitted effect of over 35% in size; further: potency means the concentration at half of the fitted maximal effect
Outline: as §1

[4] = Quantitative High-Throughput drug screen in 47 multiple myeloma cell lines against the NCATS MIPE library collection: PE2_PLB cell viability assay (AID 1919869); further: nearly all actives have a fitted effect of over 35% in size; further: potency means the concentration at half of the fitted maximal effect
Outline: as §1

[5] = Quantitative High-Throughput drug screen in 47 multiple myeloma cell lines against the NCATS MIPE library collection: PCM6_Riken cell viability assay (AID 1919870); further: nearly all actives have a fitted effect of over 30% in size; further: potency means the concentration at half of the fitted maximal effect
Outline: as §1

[6] = Quantitative High-Throughput drug screen in 47 multiple myeloma cell lines against the NCATS MIPE library collection: KMS11_JCRBsus cell viability assay (AID 1919873); further: nearly all actives have a fitted effect of over 50% in size; further: potency means the concentration at half of the fitted maximal effect
Outline: as §1

[7] = Quantitative High-Throughput drug screen in 47 multiple myeloma cell lines against the NCATS MIPE library collection: VP6_DJ cell viability assay (AID 1919867); further: nearly all actives have a fitted effect of over 40% in size; further: potency means the concentration at half of the fitted maximal effect
Outline: as §1

[8] = Quantitative High-Throughput drug screen in 47 multiple myeloma cell lines against the NCATS MIPE library collection: UTMC2_PLB cell viability assay (AID 1919868); conditions: CellTiter-Glo ATP luminescence, 48 h; viability (% of DMSO control): at 45.8 µM (top of the series) unless noted; further: nearly all actives have a fitted effect of over 55% in size; further: potency means the concentration at half of the fitted maximal effect;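 on viability (% of DMSO control): 100% = DMSO-only wells and 0% = media-only wells without cells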
Outline: as §1

[9] = Quantitative High-Throughput drug screen in 47 multiple myeloma cell lines against the NCATS MIPE library collection: RPMI8226_ATCC cell viability assay (AID 1919871); further: nearly all actives have a fitted effect of over 30% in size; further: potency means the concentration at half of the fitted maximal effect
Outline: as §1

[10] = qHTS drug screen for cell cycle checkpoint inhibitors in PARPi-resistant BRCA-mutant ovarian cancer cell lines. (AID 1963452; calls by dose curve); conditions: PEO1/OlaR viability, CellTiter-Glo luminescence, 96 h, stronger effect = lower value
Outline: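 PEO1, PEO4 and PEO1/OlaR ovarian cancer cells, 600 per well, exposed 96 h at 37C to a dilution series. Viability read by CellTiter-Glo luminescence, normalized to DMSO and empty wells; activity summarized as Z-AUC.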

[11] = Quantitative High-Throughput drug screen in 47 multiple myeloma cell lines against the NCATS MIPE library collection: OCIMY5_PLB cell viability assay (AID 1918988); further: nearly all actives have a fitted effect of over 65% in size; further: potency means the concentration at half of the fitted maximal effect
Outline: as §1

[12] = Quantitative High-Throughput drug screen in 47 multiple myeloma cell lines against the NCATS MIPE library collection: U266_ATCC cell viability assay (AID 1919864); further: nearly all actives have a fitted effect of over 35% in size; further: potency means the concentration at half of the fitted maximal effect;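 on viability (% of DMSO control): 0% = media-only wells without cells and 100% = DMSO-only wells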
Outline: as §1

[13] = Quantitative High-Throughput drug screen in 47 multiple myeloma cell lines against the NCATS MIPE library collection: XG6_PLB cell viability assay (AID 1919865); further: nearly all actives have a fitted effect of over 40% in size; further: potency means the concentration at half of the fitted maximal effect
Outline: as §1

[14] = Quantitative High-Throughput drug screen in 47 multiple myeloma cell lines against the NCATS MIPE library collection: OPM2_DSMZ cell viability assay (AID 1919872); further: nearly all actives have a fitted effect of over 30% in size; further: potency means the concentration at half of the fitted maximal effect
Outline: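 qHTS of the MIPE 4.0 collection: 500 myeloma cells/well, 48 h drug exposure at 37C in 5% CO2, then CellTiter-Glo for 5 min at room temperature before luminescence reading.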

[15] = Quantitative High-Throughput drug screen in 47 multiple myeloma cell lines against the NCATS MIPE library collection: KMS28BM_JCRB cell viability assay (AID 1919874); further: nearly all actives have a fitted effect of over 35% in size; further: potency means the concentration at half of the fitted maximal effect
Outline: as §1

[16] = Quantitative High-Throughput drug screen in 47 multiple myeloma cell lines against the NCATS MIPE library collection: OCIMY7_PLB cell viability assay (AID 1918987); further: nearly all actives have a fitted effect of over 65% in size; further: potency means the concentration at half of the fitted maximal effect
Outline: as §1

[17] = qHTS for identification of novel therapeutic agents for treatment of microphthalmiaassociated transcription factor (MiT) renal cell carcinoma (RCC) (AID 1963991); conditions: CellTiter-Glo, 48 h, stronger effect = lower value
Outline: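 Viability of three TFE3-fusion renal carcinoma lines measured by CellTiter-Glo after 48 h treatment with each of 1912 compounds at 11 concentrations. Responses scaled between DMSO (100%) and empty wells (0%) before curve fitting.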

[18] = measured here: PEO1 parental Z-AUC
[19] = TFE3-RCC UOK109 viability, measured here: UOK109 Z-AUC
[20] = TFE3-RCC viability, measured here: UOK124 Z-AUC
[21] = TFE3-RCC viability, measured here: UOK145 Z-AUC

SMILES: CCNC(=O)Nc1ccc2ncc(Nc3ccc(C)cc3)nc2n1
- Potency [1]: 7.43 µM (active)
- viability [2]: 139% (inactive)
- Potency [3]: 332 nM (active)
- Potency [4]: 3.72 µM (active)
- Potency [5]: 0.935 µM (active)
- Potency [6]: 18.7 µM (active)

SMILES: CN(C)CC(C)(C)CNc1nn2c(-c3ccccc3)nnc2cc1C1CCC1
- Potency [7]: 10.5 µM (active)
- Potency [8]: 1.05 µM (active)
- Potency [4]: 11.8 µM (active)
- Potency [9]: inactive
- Potency [6]: inactive
- Z-AUC [10]: 0.384 (inactive)
- Z-AUC [10, 18]: 0.768
- Z-AUC ([10]; measured here: PEO4 Z-AUC): 0.988

SMILES: Cc1ccc(CN2CCNCC2)cc1NC(=O)CNc1ccc(F)c(F)c1
- Potency [11]: 18.7 µM (active)
- Potency [12]: 29.6 µM (active)
- Potency [13]: inactive
- Potency [4]: inactive
- Potency [5]: inactive
- Potency [9]: inactive
- Potency [14]: inactive
- Z-AUC [10]: -0.297 (inactive)
- Z-AUC [10, 18]: -0.179
- Z-AUC ([10]; measured here: PEO4 Z-AUC): -0.154

SMILES: CCCn1c(=O)c2[nH]c(-c3cnn(Cc4cccc(C(F)(F)F)c4)c3)nc2n(CC)c1=O
- Potency [11]: 23.5 µM (active)
- Potency [1]: inactive
- Potency [12]: inactive
- Potency [3]: inactive
- Potency [8]: inactive
- Potency [4]: inactive
- Potency [5]: inactive
- Potency [9]: 7.43 µM (active)
- Potency [6]: inactive
- Potency [15]: inactive
- Z-AUC [10]: 1.35 (inactive)
- Z-AUC [10, 18]: 1.45
- Z-AUC ([10]; measured here: PEO4 Z-AUC): 1.33

SMILES: CCCCCN(CCC12CC3CC(CC(C3)C1)C2)C(=O)NCCCc1ccncc1
- Potency [16]: 16.6 µM (active)
- Potency [11]: 14.8 µM (active)
- Potency [2]: 23.5 µM (active)
- Potency [12]: 14.8 µM (active)
- Potency [8]: 18.7 µM (active)
- Potency [9]: 20.9 µM (active)
- Potency [14]: inactive
- Potency [6]: 16.6 µM (active)
- Potency [15]: 8.33 µM (active)
- Z-AUC [10]: -0.0878 (inactive)
- Z-AUC [10, 18]: 0.162
- Z-AUC ([10]; measured here: PEO4 Z-AUC): -0.141

SMILES: O=C(O)C1(Cc2cccc(Nc3nccs3)n2)CCC(Oc2cccc(Cl)c2F)CC1 (stereo not given)
- Potency [16]: 0.296 µM (active)
- Potency [11]: 0.662 µM (active)
- Potency [1]: 0.332 µM (active)
- Potency [13]: 209 nM (active)
- Potency [3]: 52.6 nM (active)
- Potency [7]: 0.148 µM (active)
- Potency [8]: 0.0372 µM (active)
- Potency [5]: 0.418 µM (active)
- Potency [9]: inactive
- Potency [6]: 0.296 µM (active)
- Potency [15]: 0.332 µM (active)
- Z-AUC [10]: -0.463 (inactive)
- Z-AUC [10, 18]: -1.23
- Z-AUC ([10]; measured here: PEO4 Z-AUC): -1.84

SMILES: CN(C)c1nc(Cc2ccc(NC(=O)c3ccc4ccccc4c3)cc2)nc(Cl)c1CC(=O)O
- Potency [11]: 1.66 µM (active)
- Potency [1]: inactive
- Potency [12]: inactive
- Potency [13]: inactive
- Potency [3]: inactive
- Potency [4]: inactive
- Potency [5]: inactive
- Potency [9]: inactive
- Potency [14]: inactive
- Potency [15]: inactive
- z-score [17, 19]: 0.743
- z-score [17, 20]: 0.693
- z-score [17, 21]: 0.756

SMILES: Cc1cn2c(-c3cn[nH]c3)cnc2c(Nc2ccc(C(=O)N3CCNCC3)cc2F)n1
- Potency [16]: 10.5 µM (active)
- Potency [11]: 20.9 µM (active)
- Potency [1]: 18.7 µM (active)
- Potency [2]: 18.7 µM (active)
- Potency [3]: 3720 nM (active)
- Potency [4]: 20.9 µM (active)
- Potency [5]: 18.7 µM (active)
- Potency [14]: 23.5 µM (active)
- Potency [6]: 8.33 µM (active)
- Potency [15]: 8.33 µM (active)

SMILES: CCN1CCN(Cc2ccc(-c3cc4c(N[C@H](C)c5ccccc5)ncnc4[nH]3)cc2)CC1
- Potency [16]: inactive
- Potency [8]: 0.662 µM (active)
- Potency [5]: 1.66 µM (active)
- Potency [6]: 3.72 µM (active)
- Potency [15]: 2.96 µM (active)
- Z-AUC [10]: -1.03 (inactive)
- Z-AUC [10, 18]: 0.0439
- Z-AUC ([10]; measured here: PEO4 Z-AUC): -0.489

SMILES: O=C(C=Cc1c(C(=O)O)[nH]c2cc(Cl)cc(Cl)c12)Nc1ccccc1
- Potency [16]: inactive
- Potency [11]: inactive
- Potency [1]: inactive
- viability [2]: 114% (inactive)
- Potency [13]: inactive
- Potency [3]: inactive
- Potency [7]: inactive
- Potency [5]: inactive
- Potency [9]: inactive
- Potency [14]: inactive
- Potency [6]: inactive
- Potency [15]: inactive
- z-score [17, 19]: 0.0645
- z-score [17, 20]: 0.537
- z-score [17, 21]: 0.334

SMILES: CCCCN1CCC(CNC(=O)c2c3n(c4ccccc24)CCCO3)CC1
- Potency [16]: 3.72 µM (active)
- Potency [11]: 3.32 µM (active)
- Potency [1]: 23.5 µM (active)
- Potency [2]: 16.6 µM (active)
- Potency [12]: 4.69 µM (active)
- Potency [13]: 833 nM (active)
- Potency [3]: 743 nM (active)
- Potency [8]: 9.35 µM (active)
- Potency [4]: 11.8 µM (active)
- Potency [5]: 3.32 µM (active)
- Potency [6]: 13.2 µM (active)
